Laboratory results: PubChem BioAssay AID720708 (National Center for Advancing Translational Sciences (NCATS), 2013)
The campaign covered roughly 360,000 compounds. About 660 (0.18%) were called active. Roughly 2% stayed inconclusive and do not appear here. Shown is part of a subset that was picked to be rich in actives. A number with no mark means an inactive call. Calls follow the shape of the dose curve; as a rule, active = well fitted inhibition curve with a large enough effect; inconclusive = small, poorly fitted or top-dose-only effect; inactive = no such curve, though single readings can be large or run the other way.

Molecular target: Rap guanine nucleotide exchange factor 4 (Homo sapiens) (UniProt Q8WZA2)
Sequence (Q8WZA2 whole entry, looked up): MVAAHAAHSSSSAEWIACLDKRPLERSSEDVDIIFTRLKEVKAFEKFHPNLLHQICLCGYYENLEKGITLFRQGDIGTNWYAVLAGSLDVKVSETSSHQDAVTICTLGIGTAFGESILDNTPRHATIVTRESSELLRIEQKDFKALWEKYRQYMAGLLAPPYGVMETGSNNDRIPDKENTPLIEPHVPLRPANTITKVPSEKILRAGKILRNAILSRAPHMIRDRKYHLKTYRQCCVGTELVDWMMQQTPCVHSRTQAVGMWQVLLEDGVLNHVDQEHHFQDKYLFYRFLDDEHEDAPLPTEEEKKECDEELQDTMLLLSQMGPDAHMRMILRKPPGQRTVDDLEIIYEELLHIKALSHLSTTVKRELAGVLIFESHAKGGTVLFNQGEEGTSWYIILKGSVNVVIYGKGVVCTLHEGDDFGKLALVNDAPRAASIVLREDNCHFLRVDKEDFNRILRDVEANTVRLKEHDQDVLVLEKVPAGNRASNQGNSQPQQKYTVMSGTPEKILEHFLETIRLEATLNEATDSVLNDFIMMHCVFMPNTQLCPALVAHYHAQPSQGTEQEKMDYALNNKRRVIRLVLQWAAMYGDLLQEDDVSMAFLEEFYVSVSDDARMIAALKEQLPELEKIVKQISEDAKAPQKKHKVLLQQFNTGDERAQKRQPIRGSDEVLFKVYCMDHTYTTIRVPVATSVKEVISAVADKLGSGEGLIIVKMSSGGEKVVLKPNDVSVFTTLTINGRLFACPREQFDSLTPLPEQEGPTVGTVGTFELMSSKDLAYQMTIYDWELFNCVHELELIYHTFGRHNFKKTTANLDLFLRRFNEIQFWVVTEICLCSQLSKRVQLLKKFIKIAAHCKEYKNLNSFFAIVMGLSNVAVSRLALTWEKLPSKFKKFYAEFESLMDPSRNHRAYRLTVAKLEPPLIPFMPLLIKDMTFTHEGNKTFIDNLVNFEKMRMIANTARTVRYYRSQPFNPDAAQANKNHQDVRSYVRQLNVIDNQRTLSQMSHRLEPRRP
Assay: qHTS for Antagonist of cAMP-regulated guanine nucleotide exchange factor 2 (EPAC2): primary screen; also: nearly all actives have a fitted effect of over 45% in size
Settings: EPAC2 GEF exchange of Rap1B-BODIPY-GDP, fluorescence; series mostly up to 114 µM; activity, negative = inhibition: at the top concentration
% is scaled to controls: 0 for no effect and ±100 for the full control effect; potency is read from the fitted curve at half-maximal effect.

Row | Structure (SMILES) | activity, negative = inhibition | Potency
1 | O=c1nc(N/N=C/c2ccco2)cn[nH]1 | -1.92% | –
2 | O=C(NCc1ccco1)c1cccc(-c2ccc3nncn3c2)c1 | -4.43% | –
3 | Cc1ccc(C)c(-n2ccnc2SCC(N)=O)c1 | 19% | –
4 | COC(=O)c1ccc2nc(-c3cccc(Br)c3)c(Cc3ccc(OC)cc3C)n2c1 | -6.84% | –
5 | CCOCCCNc1c(CC)c(C)c(C#N)c2nc3ccccc3n12 | -11.1% | –
6 | CC1(C)OC(=O)C2=C(C[C@@H](C3CCCC3)O[C@@H]2c2ccc(Cl)cc2)O1 | -4.79% | –
7 | NC(=O)NC(=O)C(OC(=O)CCNS(=O)(=O)c1ccccc1)c1ccccc1 (stereo unspecified) | -9.11% | –
8 | O=C(NCc1ccccc1)C1CNCC(C(=O)NCc2ccccc2)C1 (stereo unspecified) | 6.8% | –
9 | CCN1CC=C2C(C#N)=C(N)C(C#N)(C#N)[C@H](c3ccoc3)[C@H]2C1 | -4.17% | –
10 | CCCCNC(=O)OC(C)CNC(=O)OC (stereo unspecified) | -0.338% | –
11 | CC(C)(C)Cc1c(C2CCCCC2)nc2ccc(Br)cn12 | -25% | –
12 | CCCCCn1c(SCCC(C)C)nc2c1c(=O)[nH]c(=O)n2C | -3.83% | –
13 | COC(=O)Cc1ccc(N(Cc2ccccc2F)S(=O)(=O)c2ccc(Br)cc2)cc1 | -3.01% [at 57.1 µM] | –
14 | CCOc1ccc(S(=O)(=O)N2CCC(C(=O)NCc3ccccn3)CC2)cc1Cl | 0.26% | –
15 | COCc1cccc(-c2csc(C(O)c3ccc(F)cc3)n2)c1 (stereo unspecified) | -6.83% | –
16 | COc1ccccc1NC(=O)N1CCCC1C(=O)NCc1cccs1 (stereo unspecified) | 0.017% | –
17 | OCCC#Cc1ccc(N2C(c3ccsc3)=Cc3ccc(F)cc3C2c2c[nH]c3ccccc23)cc1 (stereo unspecified) | 6.26% | –
18 | Nc1[nH]c(C(=O)c2ccccc2)c(-c2ccc(Br)cc2)c1C(=O)NC1CC1 | -3.82% | –
19 | CCOc1ccc(CCNC(=O)C(CC)n2nc(C)n3c(cc4sccc43)c2=O)cc1OCC (stereo unspecified) | 7.88% | –
20 | CC(=O)NNC(=O)c1csc(Cc2c(Cl)sc3ccc(Cl)cc23)n1 | -15.8% | –
21 | CC1(C)OC(=O)C2=C(C[C@@H](C3CC3)O[C@H]2c2ccc(Cl)cc2)O1 | -12.1% | –

Row | Structure (SMILES) | activity, negative = inhibition | Potency
22 | CCOC(=O)[C@]12CCCC=C1N(CCC1=CCCCC1)C(=O)[C@H](CC(=O)NCCCCc1ccccc1)C2 | -10.5% | –
23 | CCOC(=O)N1CCN(Cc2nc3c(c(=O)n(C)c(=O)n3C)n2Cc2ccccc2)CC1 | -1.88% | –
24 | C/C(=N\N(C)C)c1ccc(OCCOc2ccc([N+](=O)[O-])cc2)cc1 | 1.58% | –
25 | CCN(C(=O)COC(=O)c1c(NC(C)=O)sc(C)c1C)C1CCS(=O)(=O)C1 (stereo unspecified) | 2.22% | –
26 | N#CCOc1ccc(C2=NO[C@@H]3[C@@H]4C[C@@H]([C@H]5C(=O)N(c6ccc7c(c6)OCO7)C(=O)[C@@H]45)[C@H]23)cc1 | -9.46% | –
27 | CN[C@H]1C[C@H]2c3cc(Oc4ccccc4C)ccc3CCN2C(=O)[C@H]1[C@H](C)O | 9.66% | –
28 | O=C(c1cc(S(=O)(=O)N2CCOCC2)ccc1Cl)N1CCOCC1 | 2.76% | –
29 | CC(=O)NCCC(=O)Nc1nc(C)c(Cc2ccc3c(c2)OCO3)s1 | -1.46% | –
30 | COC(=O)C1=C[C@@H](C(=O)OC)[C@@H]2C3=C(C(=O)[C@]2(C)NC(=O)c2ccccc2)[C@H](C)n2c(=O)n(C)c(=O)n2[C@@H]3C1 | 4.54% | –
31 | COc1cc(N)c(Cl)cc1C(=O)OCC(=O)c1ccc2c(c1)NC(=O)CO2 | -6.76% | –
32 | CC1(C(=O)NCc2ccco2)Cc2c(-c3ccc4c(c3)OCO4)ccnc2O1 (stereo unspecified) | -0.756% | –
33 | O=C1/C(=C/c2ccc(F)cc2)SC(=S)N1NS(=O)(=O)c1ccccc1 | – | 70.8 µM (active)
34 | O=C(Nc1cc(Cl)ccc1N1CCOCC1)c1ccc(N2CCCC2=O)cc1 | 0.558% | –
35 | CCN(CC)S(=O)(=O)c1cc([N+](=O)[O-])ccc1NNC(=O)Nc1ccccc1 | -11.5% | –
36 | CC1CCCN(C(C(=O)Nc2ccc(C(C)C)cc2)c2ccc3c(c2)OCO3)C1 (stereo unspecified) | 11.7% | –
37 | COc1ccc(C(=O)c2c(C)oc3cc([N+](=O)[O-])c(O)c([N+](=O)[O-])c23)cc1 | -20.1% | –
38 | Cc1c(C(=O)NCC2CC2)sc(=O)n1Cc1cccc(F)c1 | 1.07% | –
39 | O=C1OCCOC2CCCc3oc(-c4ccccc4)c1c32 (stereo unspecified) | -5.11% | –
40 | CCCCCC1CCC(c2nnc(SCC(C)=O)o2)CC1 (stereo unspecified) | 8.05% | –
41 | O=C(NC1CCCCC1)C(c1cc2ccccc2o1)n1c(=O)c(-c2ccco2)nc2ccccc21 (stereo unspecified) | -8.44% | –
42 | O=C1N[C@H](Cc2ccccc2)C(=O)N[C@H]1Cc1cn(S(=O)(=O)c2ccccc2)c2ccccc12 | 6.85% | –

Row | Structure (SMILES) | activity, negative = inhibition | Potency
43 | CCN1CCN(C(=O)c2cc3cc4ccc(OC)cc4nc3s2)CC1 | -2.76% | –
44 | O=C(CC1C(=O)NCCN1CC(c1ccccc1)c1ccccc1)NCCc1cn[nH]c1 (stereo unspecified) | 3.71% | –
45 | COc1ccccc1C1CC(=O)n2c(nc(-c3ccccc3)c2-c2ccccc2)S1 (stereo unspecified) | -4.91% | –
46 | Cc1ccc2nc(NC(=O)CSc3nc(=O)n(CCCN(C)C)c4c3CCC4)sc2c1 | – | 79.4 µM (active)
47 | CCc1nn(CCCC(=O)Nc2ccc(C)c(C)c2)c(=O)c2cc3occc3n12 | -2.6% | –
48 | Cc1cccc(C)c1NC1=NC(=S)N(c2ccc(N(C)C)cc2)C1(C)C | -0.385% | –
49 | Oc1c(Cl)cc(Cl)c(Cl)c1Cc1c(O)c(Cl)cc(Cl)c1Cl | – | 31.6 µM (active)
50 | COc1ccc(C2CC(c3cccs3)=Nc3ccccc3S2)cc1OC (stereo unspecified) | -8.88% | –
51 | CC(=O)OCC(C)n1c(=O)c2ccccc2n1C(C)=O (stereo unspecified) | 2.88% | –
52 | Cc1cccc(N2CCN(C(=O)c3cnn4c(C(F)F)cc(-c5ccccc5)nc34)CC2)c1C | -2.11% | –
53 | C=C1C(=O)OC2C1CCC(C)=CCCC1(C)OC21 (stereo unspecified) | 5.97% | –
54 | C#CCOCCOCCOCCNc1nc(N2CCN(C(=O)CCCCCCCCCCNC(=O)[C@H](CCCCN)n3cc(C)nn3)CC2)nc(N2CCN(C(=O)CCCCCCCCCCNC(=O)[C@H](CO)n3cc(CCCSC)nn3)CC2)n1 | – | 50.1 µM (active)
55 | CCCNC(=O)C1(C)CCN1C(=O)C1(c2ccccc2)CC1 (stereo unspecified) | -8.53% | –
56 | CCc1c(C)nc2c(OC)cccc2c1Cl | 5.13% | –
57 | COc1ccc(N(C)S(=O)(=O)c2cccc3nsnc23)cc1 | -26% | –
58 | Cc1ccc(NC(=O)CSc2nc(=O)n(CCN(C)C)c3c2CCCC3)c(C)c1 | 7.61% | –
59 | CCOC(=O)c1c(-c2ccccc2)oc2cc(Br)c(O)c(C=O)c12 | 0.194% | –
60 | CCC(=O)NC(Nc1cc(C)ccn1)(C(F)(F)F)C(F)(F)F | -5.15% | –
61 | CCc1c(-c2ccc(F)cc2)ncn1Cc1cccc(-c2ccccc2)c1 | 0.933% | –
